From PubChem BioAssay (EPA / NIEHS)
Active and inactive are the calls of the source. Rule for the calls: active = hit-call score of the fitted dose curve at least 0.9, where 1 is the maximum; inactive = score below 0.9.

Tests used:
[1] = UKN5_HCS_SBAD2_cell_viability: Viability Assessment in the University of Konstanz (UKN) Leist Lab Neurite Outgrowth Assay in human iPSC-derived immature Dorsal Root Ganglia Neurons (UKN5) (AID 2284056)
Procedure, shortened: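 iPSC-derived immature peripheral neurons (SBAD2) seeded on Matrigel with CHIR99021, SU5402 and DAPT, dosed 1 h later for 24 h. Viability from Hoechst H-33342 and calcein-AM live staining, high-content imaging; bidirectional fit versus DMSO.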

[2] = UKN5_HCS_SBAD2_neurite_outgrowth: University of Konstanz (UKN) Leist Lab Neurite Outgrowth Assay in human iPSC-derived immature Dorsal Root Ganglia Neurons (UKN5) (AID 2284070); details: actives raise or lower the signal
Procedure, shortened: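 Neurite area from calcein-AM high-content images after 24 h exposure (staining included), with H-33342 for viability, fitted both directions against DMSO. Cells: thawed immature SBAD2 peripheral neurons, 100.000 cells/cm2, with CHIR99021, SU5402, DAPT; dosing 1 h after seeding.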

[3] = UKN4_HCS_LUHMES_neurite_outgrowth: University of Konstanz (UKN) Leist Lab Neurite Outgrowth Assay in human LUHMES cells (UKN4) (AID 2284206); details: actives raise or lower the signal
Procedure, shortened: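 After 24 h compound treatment beginning shortly after replating of 2-day-differentiated LUHMES cells, calcein-AM and H-33342 live staining allowed high-content imaging of neurite area and viability. Fitted bidirectionally against DMSO.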

[4] = UKN4_HCS_LUHMES_cell_viability: Viability Assessment in the University of Konstanz (UKN) Leist Lab Neurite Outgrowth Assay in human LUHMES cells (UKN4) (AID 2284232)
Procedure, shortened: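 Viability was read by high-content imaging of calcein-AM/H-33342-stained cells after 24 h toxicant exposure, staining included. Cells: human LUHMES on day 2 of dopaminergic differentiation, dosed shortly after attachment; DMSO baseline, bidirectional curve fitting.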

[5] = UKN2_HCS_IMR90_cell_viability: Viability Assessment in the University of Konstanz (UKN) Leist Lab Neural Crest Cell Migration Assay in human induced IMR90 Pluripotent Stem Cells (UKN2) (AID 2284233);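 note: cells exposed to compound for 24 h after a 24 h migration phase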
Procedure, shortened: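 After calcein-AM/Hoechst staining, viability is quantified by high-content fluorescence imaging, relative to DMSO, in iPSC (IMR90)-derived neural crest cells. Exposure lasts 24 h, starting after a 24 h migration period on PLO/laminin/fibronectin coating.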

[6] = Tanguay_ZF_120hpf_MUSC: Oregon State University Tanguay Lab 120 Hour Post-fertilization zebrafish Assay for Muscle Malformation (AID 2284401)
Procedure, shortened: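 Scored as a binary brightfield endpoint at 120 hpf, fitted versus DMSO. Single dechorionated wild-type (Tropical 5D) zebrafish embryos per well, statically exposed at 28C from 6 hpf onward with final DMSO 0.64%.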

Measured: outcome

CN1CC=C(c2ccccc2)CC1
not listed: [6]
inactive: all other assays above

O=C(O)CCC(F)(F)C(F)(F)C(F)(F)F
inactive: [6]
